In PubChem BioAssay (NCATS):
Results filed as inconclusive are left out. Values without a mark were called inactive. Calls follow the shape of the full dose curve; tested in HEK293 reporter line.
% is scaled to controls: 0 for no effect and ±100 for the full control effect.

Assay: qHTS for Inhibitors of the Functional Ribonucleoprotein Complex (vRNP) of Lassa (LASV) Arenavirus: Viability assay - alamar blue signal for LASV Primary Screen (AID 1347083); also: nearly all actives have a fitted effect of over 80% in size
Conditions: cell viability, alamar blue fluorescence (LASV minigenome counter-screen); series mostly up to 57.5 µM; activity change, negative = reduced viability: at the top concentration
With C[C@]12CCC(=O)C=C1[C@@H]1CC1[C@H]1[C@H]3[C@@H]4C[C@H]4[C@@]4(CCC(=O)O4)[C@@]3(C)CC[C@H]12 (stereo not given in full) the “activity change, negative = reduced viability” value was -2.21%.
For O=c1c(-c2ccc(O)cc2)coc2cc(OC3OC(CO)C(O)C(O)C3O)ccc12 (stereo not given), the “activity change, negative = reduced viability” value was 8.99%.
For COc1cc(OC)c2c(-c3ccccc3)cc(=O)oc2c1, the “activity change, negative = reduced viability” value was -16.2%.
In the case of COc1ccc(-c2cnc(-c3cccnc3)o2)cc1, the “activity change, negative = reduced viability” value is reported as -20.8%.
For COc1cc(C(C)=O)cc(OC)c1O, the “activity change, negative = reduced viability” value was 14%.
For C=C1C2CC[C@]3(CCC4[C@@]5(C)CCC[C@@]4(CN(CCO)C5)[C@@H]3C2)[C@@H]1O (stereo not given in full), the “activity change, negative = reduced viability” value was 7.36%.
In the case of COc1c2c(cc3oc(C)cc(=O)c13)OC(C(C)(C)OC1OC(CO)C(O)C(O)C1O)C2 (stereo not given), the “activity change, negative = reduced viability” value is reported as -2.2%.
In the case of CCN1CC2(COC(=O)c3ccccc3N)CCC(OC)C34C5CC6C(OC)CC(O)(C5C6OC)C(O)(C(OC)C23)C14 (stereo not given), the “activity change, negative = reduced viability” value is reported as -3.71%.
With O=C1C=C(C2OC(CO)C(O)C2O)C(=O)N1 (stereo not given) the “activity change, negative = reduced viability” value was 17.8%.
In the case of COC(=O)C1=CO[C@@H](O)[C@@H]2C(CO)=CC[C@@H]12, the “activity change, negative = reduced viability” value is reported as -6.19%.
In the case of CC(=O)OC(C)c1ccccc1 (stereo not given), the “activity change, negative = reduced viability” value is reported as 5.82% [at 115 µM].
In the case of CC(c1c(O)c2ccccc2[nH]c1=O)C1(C)CCC(O)C(C)(C)O1 (stereo not given), the “activity change, negative = reduced viability” value is reported as 4.85%.
In the case of COc1cc(C)c(C(=O)Oc2cc(C)c(C(=O)O)c(O)c2C)c(O)c1C(=O)O, the “activity change, negative = reduced viability” value is reported as 17.6%.
With O=C(CCCO)CCCCCCCCC[C@H]1N[C@H](CO)[C@@H](O)[C@@H]1O the “activity change, negative = reduced viability” value was 10.7%.
For COc1c2ccoc2c(OC[C@@H](OC(C)=O)C(C)(C)O)c2oc(=O)ccc12, the “activity change, negative = reduced viability” value was -4.64%.
In the case of CC1=CCC2C(C1)C2(C)C (stereo not given), the “activity change, negative = reduced viability” value is reported as 8.87% [at 115 µM].
In the case of CC/C=C\C/C=C\C/C=C\C/C=C\C=C\C(O)CCCC(=O)O (stereo not given), the activity change, negative = reduced viability is reported as 9.64% [at 0.757 µM].
For O=C(Nc1ncc(SCCN2CCCC2)s1)[C@]1(c2ccc(S(=O)(=O)C3CC3)cc2)C[C@@H]1C1CCCCC1, the “activity change, negative = reduced viability” value was -7.34%.
For CC[C@]1(O)C[C@@H]2CN(CCc3c([nH]c4ccccc34)[C@@](C(=O)OC)(c3cc4c(cc3OC)N(C=O)[C@@H]3C45CCN4CC=C[C@](CC)([C@H]45)[C@@H](OC(C)=O)[C@]3(O)C(=O)OC)C2)C1 (stereo not given in full), the “activity change, negative = reduced viability” value was 3.9%.
In the case of C=C(C)[C@@H]1CCC2=CC(=O)C[C@@H](C)[C@]2(C)C1, the “activity change, negative = reduced viability” value is reported as -11.5% [at 115 µM].
C[C@]12O[C@H](C[C@@]1(O)C(=O)O)n1c3ccccc3c3c4c(c5c6ccccc6n2c5c31)CNC4=O gave an activity change, negative = reduced viability of -37.8% [at 5.82 µM].
For COC(=O)Nc1ccc(C)c(NC(=O)OC)c1, the “activity change, negative = reduced viability” value was 0.243%.
For CC(C)=CCc1c(O)cc(O)c2c1OC(c1ccc(O)cc1)CC2=O (stereo not given), the “activity change, negative = reduced viability” value was 6.52%.
For [3H]C([3H])([3H])C(O)(CCC[C@@H](C)C1CC[C@H]2/C(=C/C=C3/C[C@@H](O)CCC3=C)CCC[C@]12C)C([3H])([3H])[3H] (stereo not given in full), the “activity change, negative = reduced viability” value was 4.51%.
In the case of C/C(=C/C=C/[C@@H](C)C(=O)O)[C@H]1CN[C@H](C(=O)O)[C@H]1CC(=O)O, the “activity change, negative = reduced viability” value is reported as 10.4%.
With O=C1c2ccccc2C(=O)c2c(O)ccc(O)c21 the “activity change, negative = reduced viability” value was 0.297%.
For CC/C=C\CCOC(=O)CC, the “activity change, negative = reduced viability” value was -1.42%.
In the case of CCC1(CC)C(=O)NC(=O)N(c2ccccc2)C1=O, the “activity change, negative = reduced viability” value is reported as 4.29%.
With O=C(O)c1cccc(Br)c1 the “activity change, negative = reduced viability” value was 21.9%.
In the case of c1cnc2c(-c3nccc4c3[nH]c3ccccc34)cccc2c1, the “activity change, negative = reduced viability” value is reported as -9.6%.
In the case of CC1C2CC(CC2C2CCCC(O)C2)C1(C)C (stereo not given), the “activity change, negative = reduced viability” value is reported as 1.15%.
In the case of COc1cc2c(cc1OC)OC(C)(C)C=C2, the “activity change, negative = reduced viability” value is reported as 12.1%.
With CS(C)(=O)=O the “activity change, negative = reduced viability” value was 0.007%.
With C=C(C)[C@@H]1CCC2(C(=O)O)CC[C@]3(C)[C@H](CC[C@@H]4[C@@]5(C)CCC(=O)C(C)(C)[C@@H]5CC[C@]43C)[C@@H]12 (stereo not given in full) the “activity change, negative = reduced viability” value was -0.745%.
For O=C(CCCCO)CCCCCCCC[C@H]1N[C@H](CO)[C@H](O)[C@@H]1O[C@@H]1O[C@H](CO)[C@@H](O)[C@H](O)[C@H]1O, the “activity change, negative = reduced viability” value was 5.58%.
For O=C1N[C@@H](Cc2cnc[nH]2)C(=O)N2CCC[C@@H]12, the “activity change, negative = reduced viability” value was 4.02%.
For CC1=CCC(O)(C(C)C)CC1 (stereo not given), the “activity change, negative = reduced viability” value was 14.9% [at 115 µM].
For COc1cc(O)c2c(=O)c3c(OC)c(O)ccc3oc2c1, the “activity change, negative = reduced viability” value was 1.61%.
With CC(=O)[C@@]1(O)CCC2C3CC[C@H]4C[C@@H](O)CC[C@]4(C)C3CC[C@@]21C (stereo not given in full) the “activity change, negative = reduced viability” value was -1.82%.
In the case of c1ccc2c(c1)CCC[C@H]2Nc1nc2ccccc2[nH]1, the “activity change, negative = reduced viability” value is reported as -3.65%.
